The nature of assay [1]: A CellTox Green Cytotoxicity Assay to monitor cytotoxicity in HEK293 cells - 8 hour (AID 1224884). Note: nearly all actives have a fitted effect of over 35% in size. Note: potency is the fitted concentration of half-maximal effect. Summed up:
(§1)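 Homogeneous no-lysis format: HEK293 cell suspension mixed with CellTox Green reagent, seeded, incubated 5 h at 37 C/5% CO2, then dosed by pintool with compound in DMSO.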

A short description of assay [2]: qHTS RealTime-Glo MT Cell Viability Assay in HepG2 cells - 16 hour (AID 1224885). Note: nearly all actives have a fitted effect of over 50% in size. Note: potency is the fitted concentration of half-maximal effect. Summed up: (§2)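 Tox21 10K library screened in qHTS format on HepG2 cells carrying RealTime-Glo reagents. Compounds were added after a 5 h preincubation, and the luminescent signal from continuous culture was measured repeatedly during 40 h treatment.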
A short description of assay [3]: qHTS RealTime-Glo MT Cell Viability Assay in HEK293 cells - 8 hour (AID 1224887). Note: nearly all actives have a fitted effect of over 50% in size. Note: potency is the fitted concentration of half-maximal effect. Summed up: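 Measured as luminescence from the same continuously cultured HEK293 wells at successive time points (0, 8, 16, 24, 32, 40 h) after compound addition. Reagent present from seeding; dosing at 5 h; incubation 37 C.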
Assay [4] in a line: A CellTox Green Cytotoxicity Assay to monitor cytotoxicity in HEK293 cells - 16 hour (AID 1224888). Note: nearly all actives have a fitted effect of over 35% in size. Note: potency is the fitted concentration of half-maximal effect. Summed up: as §1
A short description of assay [5]: qHTS RealTime-Glo MT Cell Viability Assay in HepG2 cells - 0 hour (AID 1224889). Note: nearly all actives have a fitted effect of over 50% in size. Summed up: as §2
A short description of assay [6]: A CellTox Green Cytotoxicity Assay to monitor cytotoxicity in HepG2 cells - 8 hour (AID 1224890). Note: nearly all actives have a fitted effect of over 45% in size. Note: potency is the fitted concentration of half-maximal effect. Summed up:
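Fluorescent DNA-binding dye, 600 HepG2 cells/well, 5 h preincubation then compound in DMSO; same plates read at 0–40 h, 37 C.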

Assay [7] is described as follows: qHTS assay to identify small molecule antagonists of the estrogen receptor alpha (ER-alpha) signaling pathway using the BG1 cell line in the presence of 0.1 nM 17-beta-estradiol - cell viability counter screen (AID 1259241). Note: nearly all actives have a fitted effect of over 40% in size. Summed up: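 Viability in VM7Luc4E2 cells after 22 hr compound exposure under 0.1 nM 17beta-estradiol stimulation, by CellTiter-Fluor.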
Assay [8] can be described thus: qHTS assay to identify small molecule antagonists of the androgen receptor (AR) signaling pathway using the MDA cell line in the presence of 0.5 nM R1881 - cell viability counter screen (AID 1259242). Note: nearly all actives have a fitted effect of over 45% in size. Note: potency is the fitted concentration of half-maximal effect. The essentials:
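Human breast carcinoma MDA-kb2 cells, cultured without CO2, receive compounds alongside 0.5 nM (final) R1881 agonist. After 16 hr at 37C, viability is taken as live-cell protease signal.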

Assay [9] concerns the target Androgen receptor (Homo sapiens) (UniProt P10275). The experiment in a line: qHTS assay to identify small molecule antagonists of the androgen receptor (AR) signaling pathway using the MDA cell line in the presence of 0.5 nM R1881 (AID 1259243). Note: nearly all actives have a fitted effect of over 50% in size. The essentials: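 Cells: MDA-kb2 (MMTV-luc). Stimulus: 0.5 nM R1881. Time: 16 hr, 37C, no CO2. Detection: ONE-Glo luminescence after 30 min at RT.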

In assay [10] the target is Estrogen receptor (Homo sapiens) (UniProt P03372). The experiment in a line: qHTS assay to identify small molecule antagonists of the estrogen receptor alpha (ER-alpha) signaling pathway using the BG1 cell line in the presence of 0.1 nM 17-beta-estradiol (AID 1259244). Note: nearly all actives have a fitted effect of over 50% in size. Note: potency is the fitted concentration of half-maximal effect. The essentials: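 Seeding of stripped-serum-adapted VM7Luc4E2 cells, 24 h attachment, compound transfer, then 0.1 nM final 17beta-estradiol; after 22 h incubation, ONE-Glo reagent and luminescence reading.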

Assay [11] is described as follows: qHTS assay to identify small molecule HDAC inhibitors (AID 1259364).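 Note: wild-type HCT-116 cells with endogenous class I/II HDAC activity; top concentration of the series differs between compounds; nearly all actives have a fitted effect of over 45% in size.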 The essentials:
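After a 2 hr compound incubation (37C, 5% CO2), HCT-116 cells seeded at 1,500/well the day before received HDAC-Glo reagent; signal read as luminescence after 30 min at room temperature.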

A short description of assay [12]: qHTS assay to identify small molecule HDAC inhibitors - cell viability counter screen (AID 1259365). The essentials: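 Cytotoxicity was gauged in wild-type HCT-116 cells after a brief 2hr treatment with DMSO-dissolved compounds at 37C and 5% CO2, using CellTiter-Glo luminescence developed for 30min at room temperature.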
The nature of assay [13]: qHTS assay to identify small molecule agonists of the sonic hedgehog signaling (Shh) pathway (AID 1259368; calls by dose curve;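 note: NIH/3T3-derived 3T3Gli1-Luc cells carrying a stable Gli1-driven firefly luciferase reporter; series mostly up to about 92 µM; nearly all actives have a fitted effect of over 15% in size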). The essentials:
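Stable NIH/3T3 Gli1-Luc reporter clone; 24 hr cpd exposure after a 4 hr settling period; luminescence endpoint.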

Assay [14] is described as follows: qHTS assay to identify small molecule agonists of the sonic hedgehog signaling (Shh) pathway - cell viability counter screen (AID 1259366). Note: nearly all actives have a fitted effect of over 50% in size. The essentials:
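Stable Gli1-Luc NIH/3T3 clone, 2,000 cells/well. Compound exposure 24hr at 37C. Read-out: CellTiter-Fluor fluorescence.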

Assay [15] is described as follows: qHTS assay to identify small molecule antagonists of the sonic hedgehog signaling (Shh) pathway - cell viability counter screen (AID 1259367). Note: nearly all actives have a fitted effect of over 55% in size. Note: potency is the fitted concentration of half-maximal effect. Summed up: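 Cytotoxicity was assessed in parallel with Shh reporter activity by measuring live-cell protease fluorescence (CellTiter-Fluor) in NIH/3T3 cells stably carrying Gli1-Luc, treated with compound under conditioned medium stimulation for 23 hr plus 1 hr reagent incubation.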

A short description of assay [16]: qHTS assay to identify small molecule antagonists of the sonic hedgehog signaling (Shh) pathway (AID 1259369; calls by dose curve; note: nearly all actives have a fitted effect of over 45% in size; note: potency is the fitted concentration of half-maximal effect). Summed up:
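Gli1 transcriptional reporter (firefly Luc) in NIH/3T3 background, conditioned-medium activated. 24hr exposure, luminescence endpoint.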

In assay [17] the target is Estrogen receptor beta (Homo sapiens) (UniProt Q92731). The experiment in a line: qHTS assay to identify small molecule agonists of the estrogen receptor beta (ER-beta) signaling pathway (AID 1259377; active = well fitted activation curve with a large enough effect in the signal ratio in the repeat runs, not every such curve was filed as active; the % refers to the signal ratio). The essentials: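 Measured by fluorescence intensity from a B/G FRET beta-lactamase substrate (2 h, room temperature) in ER-beta-UAS-bla HEK293T cells treated with DMSO-dissolved compounds for 16 hr at 37C and 5% CO2.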

For assay [18] the target is unchanged. The experiment in a line: qHTS assay to identify small molecule antagonists of the estrogen receptor beta (ER-beta) signaling pathway (AID 1259378; active = well fitted inhibition curve with a large enough effect in the signal ratio in the repeat runs, not every such curve was filed as active; the % refers to the signal ratio). The essentials: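 ER-beta-UAS-bla HEK293T (GripTite) cells in 2% charcoal-stripped FBS medium were preincubated 6 hr at 37C, dosed with compound, then stimulated with 1 nM E2 (final) for 16 hr; beta-lactamase reporter read by B/G FRET fluorescence after 2 hr substrate loading.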

Assay [19] in a line: qHTS RealTime-Glo MT Cell Viability Assay in HEK293 cells - 24 hour (AID 1224886). Note: nearly all actives have a fitted effect of over 50% in size. Note: potency is the fitted concentration of half-maximal effect. The essentials: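 Luminescence generated by NanoLuc from substrate produced by living HEK293 cells served as the viability signal. Each value reflects the reading at its stated time point during continuous 40 h compound exposure at 37 C.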

Unmarked numbers belong to inactive results. Results filed as inconclusive are left out. Calls of active or inactive are those of the source. Unless noted, calls come from the whole dose curve; as a rule, active = well fitted curve in the direction sought with a large enough effect in the repeat runs; inconclusive = weak or mixed curves; inactive = no such curve, though single readings can be large; an effect the other way counts as inactive or inconclusive.

Chain of Estrogen receptor (Homo sapiens) (P03372 whole entry, looked up): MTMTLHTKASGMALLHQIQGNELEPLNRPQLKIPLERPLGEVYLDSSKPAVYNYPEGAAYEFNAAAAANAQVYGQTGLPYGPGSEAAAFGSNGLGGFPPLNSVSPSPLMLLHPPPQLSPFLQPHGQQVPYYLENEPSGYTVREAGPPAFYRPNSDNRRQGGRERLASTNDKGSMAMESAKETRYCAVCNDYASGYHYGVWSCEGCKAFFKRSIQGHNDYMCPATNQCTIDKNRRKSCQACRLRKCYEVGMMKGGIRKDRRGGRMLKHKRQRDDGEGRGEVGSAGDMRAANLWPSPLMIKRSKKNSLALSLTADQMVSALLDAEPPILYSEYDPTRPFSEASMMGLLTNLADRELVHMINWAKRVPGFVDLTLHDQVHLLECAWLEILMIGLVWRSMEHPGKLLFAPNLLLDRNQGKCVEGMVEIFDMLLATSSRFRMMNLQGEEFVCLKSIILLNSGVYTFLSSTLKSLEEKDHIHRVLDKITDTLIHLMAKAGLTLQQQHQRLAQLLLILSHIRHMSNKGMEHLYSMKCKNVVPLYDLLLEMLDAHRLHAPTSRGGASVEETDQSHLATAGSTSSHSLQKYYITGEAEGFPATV
Chain of Estrogen receptor beta (Homo sapiens) (Q92731 whole entry, looked up): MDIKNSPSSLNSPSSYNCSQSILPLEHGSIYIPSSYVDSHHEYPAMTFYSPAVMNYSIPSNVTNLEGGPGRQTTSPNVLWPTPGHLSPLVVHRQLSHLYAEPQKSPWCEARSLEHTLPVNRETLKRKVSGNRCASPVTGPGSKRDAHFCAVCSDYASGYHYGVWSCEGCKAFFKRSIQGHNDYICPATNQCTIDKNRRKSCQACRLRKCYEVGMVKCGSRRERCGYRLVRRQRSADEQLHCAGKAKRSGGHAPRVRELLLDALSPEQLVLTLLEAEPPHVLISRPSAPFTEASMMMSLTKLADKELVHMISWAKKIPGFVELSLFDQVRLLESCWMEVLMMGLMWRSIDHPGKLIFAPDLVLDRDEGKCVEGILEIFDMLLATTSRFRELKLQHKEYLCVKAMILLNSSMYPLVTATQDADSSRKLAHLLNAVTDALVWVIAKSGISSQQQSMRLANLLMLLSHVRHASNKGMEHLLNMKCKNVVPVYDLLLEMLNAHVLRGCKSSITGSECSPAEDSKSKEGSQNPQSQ
Chain of Androgen receptor (Homo sapiens) (P10275 whole entry, looked up): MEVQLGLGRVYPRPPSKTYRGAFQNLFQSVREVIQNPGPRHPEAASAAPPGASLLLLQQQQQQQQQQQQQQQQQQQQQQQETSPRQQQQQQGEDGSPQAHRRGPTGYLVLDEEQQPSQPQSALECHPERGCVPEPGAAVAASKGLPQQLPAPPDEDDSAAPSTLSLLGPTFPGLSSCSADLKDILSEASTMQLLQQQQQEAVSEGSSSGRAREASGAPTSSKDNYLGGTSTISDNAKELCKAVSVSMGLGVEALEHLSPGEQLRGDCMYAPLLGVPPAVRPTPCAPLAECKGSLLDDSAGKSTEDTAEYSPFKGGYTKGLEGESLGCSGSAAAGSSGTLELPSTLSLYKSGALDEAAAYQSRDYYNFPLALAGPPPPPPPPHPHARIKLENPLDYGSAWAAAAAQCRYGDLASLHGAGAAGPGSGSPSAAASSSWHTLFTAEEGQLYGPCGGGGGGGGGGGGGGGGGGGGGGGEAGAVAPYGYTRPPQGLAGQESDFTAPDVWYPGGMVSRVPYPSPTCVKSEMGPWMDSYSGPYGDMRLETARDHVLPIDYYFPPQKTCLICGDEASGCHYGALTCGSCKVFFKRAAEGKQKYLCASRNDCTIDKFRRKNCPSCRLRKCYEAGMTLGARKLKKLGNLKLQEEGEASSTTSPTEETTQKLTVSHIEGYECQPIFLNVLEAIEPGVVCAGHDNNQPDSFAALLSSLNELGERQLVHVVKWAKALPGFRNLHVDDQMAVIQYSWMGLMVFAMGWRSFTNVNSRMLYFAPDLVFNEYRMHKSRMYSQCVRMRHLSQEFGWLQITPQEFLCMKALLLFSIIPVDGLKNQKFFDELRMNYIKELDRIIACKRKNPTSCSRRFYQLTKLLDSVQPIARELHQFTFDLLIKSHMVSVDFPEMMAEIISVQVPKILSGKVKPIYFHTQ

For `CCCCCCCCSCc1cc(C)c(O)c(CSCCCCCCCC)c1`, the Potency result in assay [1], in assay [2], in assay [4], in assay [5], in assay [6] and in assay [7] was “inactive” in each case. Also, the Potency result in assay [8], in [9], in assay [10], in assay [11], in [12] and in assay [13] was “inactive” in each case. In [3], the Potency was 9.77 µM (active).

Take `O=c1cc[nH]cc1`: the Potency entry in assay [1], in assay [2], in [3], in [4], in [5] and in assay [6] was “inactive” in each case. Besides, the Potency result in assay [7], in [8], in assay [9], in [10], in assay [11] and in assay [12] was “inactive” in each case. Further, the Potency entry in assay [14], in assay [15], in assay [13], in assay [16] and in assay [18] was “inactive” each time. Further, the outcome in assay [17] was inactive.

Take `CN(C)CCOc1ccc(/C(=C(/CCCl)c2ccccc2)c2ccccc2)cc1`: the Potency was 45.8 µM (active) in assay [1]; 40.9 µM (active) in assay [2]; 40.9 µM (active) in assay [19]; 45.8 µM (active) in assay [4]; 36.4 µM (active) in assay [6]; 36.1 µM (active) in assay [16]. Also, the Potency result in assay [5], in assay [7], in assay [11], in [12] and in [13] was “inactive” throughout.

On to `Cc1ccc(Cl)c(N)c1Cl`, for which the Potency result in [1], in assay [2], in assay [4], in [5], in assay [6] and in [7] was “inactive” each time. For the same molecule, the Potency result in assay [8], in [11], in [12], in assay [13] and in assay [18] was “inactive” throughout. Moreover, the results for the Potency in [15] and in [16] were 61.1 µM (active) and 21.7 µM (active), respectively. Besides, the molecule was classed as inactive in [17].

As to `CCCCCCCCc1ccc(Nc2ccc(CCCCCCCC)cc2)cc1`, the Potency entry in assay [1], in assay [19], in assay [3], in assay [4], in assay [5] and in [6] was “inactive” throughout. The Potency entry in assay [7], in assay [8], in assay [9], in assay [10], in assay [11] and in assay [12] was “inactive” each time. Further, the Potency entry in [15], in assay [13], in assay [16] and in assay [18] was “inactive” in each case. The outcome in [17] was inactive.

For `c1ccc(C[P+](c2ccccc2)(c2ccccc2)c2ccccc2)cc1`, the Potency result in assay [1], in [2], in assay [4], in [5], in [6] and in [11] was “inactive” in each case. Further, the Potency entry in [12] and in assay [13] was “inactive” each time. In addition, the values for the Potency in assay [8], in assay [10] and in assay [16] were 10.9 µM (active), 1.22 µM (active) and 5.45 µM (active), respectively.

As to `CC(C)(C)C1=CC(=O)C(C(C)(C)C)=CC1=O`, the Potency result in assay [1], in assay [2], in [4], in assay [6], in [7] and in assay [8] was “inactive” in each case. The Potency result in [11], in assay [12] and in [13] was “inactive” throughout. In [17], the molecule was called inactive.

For the molecule `Nc1ccc(Oc2cccc(Oc3ccc(N)cc3)c2)cc1`, the Potency result in assay [1], in assay [2], in assay [3], in assay [4], in assay [5] and in assay [6] was “inactive” throughout. Further, the Potency entry in [7], in assay [8], in assay [11], in [12], in [14] and in [13] was “inactive” throughout. In addition, the Potency in [10] and in assay [16] was 8.63 µM (active) each time. Further, the call in assay [17] was inactive.

With `C=C1CC[C@H]2O[C@]2(C)CC[C@@H]2[C@@H]1CC2(C)C`, the Potency entry in [1], in assay [2], in [4], in assay [5], in [6] and in [7] was “inactive” in each case. Moreover, the Potency entry in assay [8], in assay [9], in assay [10], in assay [11], in assay [12] and in assay [14] was “inactive” throughout. Further, the Potency entry in assay [15], in assay [13], in assay [16] and in [18] was “inactive” in each case. In addition, the molecule was classed as inactive in assay [17].
